From PubChem BioAssay (NCI)
About 83,000 compounds went through this panel and 20% of them were active in at least one assay; those are over-represented in the sample as a whole.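 Values shown are percent growth following 48 h exposure of cells in 96-well plates to a single concentration of compound; below 10 was considered active.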 A number with no mark means an inactive call. Activity calls are given as the source filed them.

Legend:
Test in all cases: NCI-60 one-dose screen, 48 h (100 = growth as untreated, 0 = no growth, -100 = all killed)
Conditions in all cases: 10 µM unless noted
SR leukemia = tested on: SR leukemia
RPMI-8226 leukemia = tested on: RPMI-8226 leukemia
OVCAR-8 ovarian = tested on: OVCAR-8 ovarian
OVCAR-5 ovarian = tested on: OVCAR-5 ovarian
OVCAR-4 ovarian = tested on: OVCAR-4 ovarian
SK-OV-3 ovarian = tested on: SK-OV-3 ovarian
IGROV1 ovarian = tested on: IGROV1 ovarian
OVCAR-3 ovarian = tested on: OVCAR-3 ovarian
HS 578T breast = tested on: HS 578T breast
NCI/ADR-RES ovarian = tested on: NCI/ADR-RES ovarian
T-47D breast = tested on: T-47D breast
BT-549 breast = tested on: BT-549 breast
MDA-MB-435 melanoma = tested on: MDA-MB-435 melanoma
SW-620 colon = tested on: SW-620 colon
MCF7 breast = tested on: MCF7 breast
HCT-116 colon = tested on: HCT-116 colon
HCC-2998 colon = tested on: HCC-2998 colon
KM12 colon = tested on: KM12 colon
MDA-MB-468 breast = tested on: MDA-MB-468 breast

Row | SMILES | growth (SR leukemia) | growth (RPMI-8226 leukemia) | growth (OVCAR-8 ovarian) | growth (OVCAR-5 ovarian) | growth (OVCAR-4 ovarian) | growth (SK-OV-3 ovarian) | growth (IGROV1 ovarian) | growth (OVCAR-3 ovarian) | growth (HS 578T breast) | growth (NCI/ADR-RES ovarian) | growth (T-47D breast) | growth (BT-549 breast) | growth (MDA-MB-435 melanoma) | growth (SW-620 colon) | growth (MCF7 breast) | growth (HCT-116 colon) | growth (HCC-2998 colon) | growth (KM12 colon) | growth (MDA-MB-468 breast)
1 | O=C(NN1C(=O)/C(=C/C=C/c2ccc([N+](=O)[O-])o2)SC1=S)c1ccc(Cl)cc1 | 4.16% (active) | -23.8% (active) | -78.2% (active) | -97.7% (active) | -98.9% (active) | -99.6% (active) | -92.9% (active) | -98% (active) | -18.4% (active) | -42.6% (active) | -91.2% (active) | -91.1% (active) | -86.2% (active) | -80.9% (active) | -60% (active) | -76.1% (active) | -96.2% (active) | -93% (active) | -85.9% (active)
2 | COc1cc(/C=C/C(=O)c2ccc(C)cc2)ccc1Oc1nc(Nc2ccc(F)cc2)nc(N(C)C)n1 | 3.88% (active) | -1.89% (active) | 38% | 79.1% | 39.4% | 79.4% | 57.8% | 52.4% | 41.7% | 38.1% | 15.4% | -30.1% (active) | 53.9% | 6.82% (active) | 11.9% | -80.3% (active) | 91.9% | 65.4% | –
3 | O=C(CN1C(=O)/C(=C/c2ccccc2F)SC1=S)N1CCOCC1 | 27.9% | 52.8% | 93.4% | 91.9% | 73.7% | 112% | 100% | 52.8% | 104% | 92% | 61.4% | 111% | 94.1% | 32.6% | 35.3% | 45.3% | 116% | 99.1% | –
4 | O=C(CSc1nc2ccccc2c(=O)[nH]1)NCCN1CCCCC1 | 90.9% | 100% | 97.7% | 94.2% | 98.8% | 107% | 104% | 105% | 94.1% | 102% | 100% | 104% | 95.1% | 97% | 90.8% | 104% | 108% | 98.3% | –
5 | CN(C)CCCNC(=O)c1cc(NC(=O)c2cc(NC(=O)c3ccc(/C=C/c4ccccc4)cc3)cn2C)cn1C | -30.3% (active) | -0.0203% (active) | 35.7% | 105% | 58.4% | 88.7% | 78.3% | 51.6% | 94.6% | 91.6% | 54.5% | 69.2% | 58.6% | 7.42% (active) | -85.9% (active) | 0.824% (active) | 42.3% | -16.5% (active) | 37.4%
6 | Cn1cc(-c2nc(N)nnc2-c2c[nH]c3ccc(F)cc23)c2cc(Br)cnc21 | 3.88% (active) | -6.78% (active) | 0.188% (active) | 14.9% | 29.8% | 19.8% | 15.8% | -33.2% (active) | 35.8% | 0.236% (active) | 43.5% | -42.4% (active) | -39.4% (active) | 17.2% | 4.55% (active) | -14.8% (active) | -40.9% (active) | -21.7% (active) | -20.2% (active)
7 | COc1ccc(C2(SCCNCc3cc(N(C)C)ccn3)c3ccccc3C=Cc3ccccc32)cc1 | -28.5% (active) | -22.8% (active) | 9.18% (active) | 9.62% (active) | 43.7% | 36.5% | 40.8% | 14.6% | -3.79% (active) | -47.9% (active) | 32.4% | 6.65% (active) | -33% (active) | 4.94% (active) | -5.08% (active) | 3.35% (active) | -30.1% (active) | 13.9% | -46.9% (active)
8 | Cn1cc(-c2cc3nc(-c4c[nH]c5ccc(Cl)cc45)cc(N)n3n2)c2ccccc21 | 5.34% (active) | -38.7% (active) | -64.7% (active) | -89.2% (active) | -67.4% (active) | -86.5% (active) | -53.1% (active) | -62.7% (active) | -27.1% (active) | -29.7% (active) | -73.9% (active) | -74% (active) | -84.7% (active) | -39.3% (active) | -73.7% (active) | -88.3% (active) | -78% (active) | -70.3% (active) | -73.5% (active)
9 | COc1ccc2[nH]cc(-c3nc(N)nnc3-c3cn(C)c4ncccc34)c2c1 | 33.5% | 58.2% | 64.4% | 77.9% | 78% | 86.3% | 32.9% | 16.2% | 37.2% | 99% | 50.8% | 36.5% | -1.52% (active) | 39.4% | 25.6% | 26.7% | 80.2% | 16.6% | 27.6%
10 | Cc1ccc(C(=O)CSc2nc3ccc(F)cc3c(=O)n2-c2ccc(Cl)cc2)cc1 | 93.9% | 93.9% | 37.8% | 76.2% | 31% | 46% | 82.7% | 82.4% | -18.9% (active) | 28.3% | 96.5% | 1.44% (active) | 76.1% | 75% | 65.2% | 24.4% | 81.3% | 96.3% | 44.7%
11 | COc1cc2c(c(OC)c1OC)C(=O)CC(c1cccc(NC(=O)c3cc(NC(=O)[C@H](CO)NC(=O)OC(C)(C)C)ccc3Cl)c1)O2 (some centres not stated) | 19.4% | 17.9% | 21.9% | 86.8% | 47.9% | 81.7% | 36.8% | 27.4% | 28.7% | 76.4% | 13.5% | -3.14% (active) | 10.1% | 44% | 12.2% | 14.4% | 73% | 14.5% | 19.8%
12 | COc1ccc2[nH]c(O)c(N=NC(=O)COc3ccc(NC(=O)Nc4ccccc4)cc3)c2c1 | 52.8% | 80% | 9.54% (active) | 72.3% | 19.7% | 42.3% | 60.7% | 65.5% | 14% | 110% | 27.1% | -36.4% (active) | 56.9% | 38.4% | 23.7% | 29.3% | 34.9% | -46.2% (active) | 13%
13 | CC(=O)OC[C@@]1(C)C2CC[C@]3(C)C(CC=C4C5CC(C)(C)CC[C@]5(C(=O)Nc5cccc(C)c5)CC[C@]43C)[C@@]2(C)C[C@@H](OC(C)=O)[C@@H]1OC(C)=O (some centres not stated) | 30% | 15.9% | 39.7% | 81.2% | 38.6% | 59.7% | 61.8% | 47.5% | 77% | 36.2% | 24.3% | 47.4% | 48.2% | 40.5% | 24.9% | 21.8% | 49% | 48.7% | 1.92% (active)
14 | Cc1ccc(S(=O)(=O)c2nc(S(=O)(=O)c3ccc(C)cc3)c(Cl)s2)cc1 | 3.18% (active) | -32.7% (active) | 9.84% (active) | 31.6% | -26.1% (active) | 133% | 44.8% | -87.5% (active) | 86.5% | 29.5% | -24.6% (active) | 26.3% | 50.5% | -63.1% (active) | -57.1% (active) | -46.2% (active) | 58.8% | 23.9% | -78.8% (active)
15 | Cc1ccc(/C=C/c2n(Cc3ccc4ccccc4c3)c3ccccc3[n+]2Cc2ccc3ccccc3c2)cc1 | -34.2% (active) | -71% (active) | -59.8% (active) | -94% (active) | -70.5% (active) | -87.1% (active) | -76% (active) | -83.3% (active) | -46.2% (active) | -48.1% (active) | -51.1% (active) | -69.9% (active) | -78.2% (active) | -75.1% (active) | -78.3% (active) | -40.8% (active) | -87.3% (active) | -88.5% (active) | -78.6% (active)
